Measured values taken from PubChem BioAssay AID2330 (Broad Institute, 2010).
About 2,800 (7.6%) of roughly 37,000 compounds were called active. Inconclusive results (about 1%) are left out. What follows is part of a selection rich in actives, with near analogues and random picks from the rest. Values without a mark were called inactive. No stated cut-off is given here; in the data, active means inhibition above about 80%; inconclusive means no clear call, values can overlap the other calls; inactive means below that.

Assay: NOMO-1 AML cell viability reduction, primary screen, STK33 inhibitor project, CellTiter-Glo luminescence (AID 2330)
Details: NOMO-1 AML viability, 72 h, active compounds read high, concentration not given here
Work on `CC(C)NC(=O)N(C)C[C@@H]1Oc2c(NC(=O)c3nc4ccccc4s3)cccc2C(=O)N([C@H](C)CO)C[C@H]1C` yielded an inhibition of -10.2%. For `C[C@@H]1CN([C@@H](C)CO)C(=O)Cc2cc(NC(=O)Nc3cccc4ccccc34)ccc2O[C@@H]1CN(C)CC1CCCCC1`, the inhibition was 117% (active). `COc1cc(OC)c(NC(=O)CSc2nnc(-c3ccncc3)n2-c2ccccc2)cc1Cl` showed an inhibition of 37.4%. Molecule `COC(=O)c1c(C)n(CCNc2ccc([N+](=O)[O-])cc2)c2ccc(O)cc12` has an inhibition of 32.6%. `C[C@@H]1CN([C@H](C)CO)C(=O)c2cccc(NC(=O)NC3CCCCC3)c2O[C@@H]1CN(C)CC1CCCCC1` gave an inhibition of -0.946%. Work on `O=C(CN(C1CCCCC1)S(=O)(=O)c1ccc(Cl)cc1)Nc1ccccc1C(F)(F)F` yielded an inhibition of 25.5%. In the case of `COc1ccc(C)c(Cn2c(-c3nonc3N)nc3ccccc32)c1`, the inhibition is reported as 112% (active). `C[C@@H]1CN([C@H](C)CO)C(=O)c2cc(NC(=O)Cc3cn(C)c4ccccc34)ccc2O[C@H]1CN(C)S(C)(=O)=O` showed an inhibition of 15.5%. `C[C@@H]1O[C@@H](O[C@H]2[C@@H](Oc3cc(O)c4c(c3)O[C@H](c3ccc(O)cc3)CC4=O)O[C@H](CO)[C@@H](O)[C@@H]2O)[C@H](O)[C@H](O)[C@H]1O` gave an inhibition of -11.7%. With `C[C@@H]1CN([C@H](C)CO)C(=O)c2cccc(NC(=O)CCCCCC(=O)Nc3ccccc3N)c2O[C@@H]1CN(C)C(=O)Nc1ccccc1` the inhibition was 7.63%. With `C[C@@H]1CN([C@@H](C)CO)C(=O)c2cc(NC(=O)Nc3cccc4ccccc34)ccc2O[C@H]1CN(C)Cc1ccc(Cl)c(Cl)c1` the inhibition was 94% (active). Work on `C[C@H]1CN([C@@H](C)CO)C(=O)c2cc(NS(=O)(=O)c3ccc(F)cc3)ccc2O[C@H]1CN(C)CC1CC1` yielded an inhibition of 16.3%. With `C[C@H](CO)N1C[C@H](C)[C@H](CN(C)Cc2ccc(-c3ccccc3)cc2)Oc2ccc(NC(=O)Nc3ccc(F)cc3)cc2CC1=O` the inhibition was 110% (active). For `O=C(Nc1cccnc1)c1cc2c(s1)-c1ccccc1CC2`, the inhibition was 108% (active). Molecule `Cc1noc(C)c1NC(=O)N(C)C[C@@H]1Oc2ccc(NC(=O)Nc3ccc(C(F)(F)F)cc3)cc2C(=O)N([C@H](C)CO)C[C@@H]1C` has an inhibition of 7.38%. `C[C@H]1CN([C@@H](C)CO)C(=O)c2cc(NC(=O)Nc3ccccc3)ccc2O[C@H]1CN(C)S(C)(=O)=O` showed an inhibition of 15.5%. With `Cc1noc(C)c1S(=O)(=O)Nc1ccc2c(c1)C(=O)N([C@@H](C)CO)C[C@H](C)[C@H](CN(C)Cc1ccc(C(=O)Nc3ccccc3N)cc1)O2` the inhibition was 104% (active). `O=C(NCc1ccccn1)C(=O)Nc1cccc(Cl)c1Cl` showed an inhibition of -11.7%. For `C[C@H]1CN([C@@H](C)CO)C(=O)c2cccc(NC(=O)Nc3ccc(C(F)(F)F)cc3)c2O[C@@H]1CN(C)Cc1ccccc1`, the inhibition was 72.2%. Work on `C[C@H]1CN([C@@H](C)CO)C(=O)c2cccc(NS(=O)(=O)c3ccccc3)c2O[C@@H]1CN(C)S(=O)(=O)c1cn(C)cn1` yielded an inhibition of -9.26%. With `C[C@@H]1CN([C@@H](C)CO)C(=O)c2cc(NS(=O)(=O)c3ccccc3)ccc2O[C@@H]1CN(C)Cc1ccc(C(=O)Nc2ccccc2N)cc1` the inhibition was 110% (active). With `CC(C)NC(=O)N(C)C[C@H]1Oc2c(NC(=O)C3CCCCC3)cccc2C(=O)N([C@@H](C)CO)C[C@H]1C` the inhibition was -7.34%. With `C[C@@H]1CN([C@H](C)CO)C(=O)c2cc(NC(=O)Cc3ccccc3)ccc2O[C@H]1CN(C)S(=O)(=O)c1cn(C)cn1` the inhibition was 4.97%. Work on `CC(C)NC(=O)N(C)C[C@@H]1Oc2ccc(NC(=O)C3CCCCC3)cc2CC(=O)N([C@H](C)CO)C[C@@H]1C` yielded an inhibition of 27.6%. With `C[C@H]1CN([C@@H](C)CO)C(=O)c2cccc(NS(C)(=O)=O)c2O[C@@H]1CN(C)C(=O)Nc1ccc(F)cc1` the inhibition was -0.485%. With `C[C@@H]1CN([C@H](C)CO)C(=O)Cc2cc(NC(=O)Nc3ccccc3)ccc2O[C@H]1CN(C)Cc1ccc(Cl)c(Cl)c1` the inhibition was 30.1%. In the case of `C[C@H]1CN([C@@H](C)CO)C(=O)c2cc(NC(=O)Cc3cn(C)c4ccccc34)ccc2O[C@@H]1CN(C)Cc1ccc(Cl)c(Cl)c1`, the inhibition is reported as 87.6% (active). For `COc1cc(O[C@@H]2O[C@H](CO[C@H]3OC[C@](O)(COC(=O)c4ccc(O)c(OC)c4)[C@H]3O)[C@@H](O)[C@H](O)[C@H]2O)ccc1O`, the inhibition was 120% (active). `Cc1noc(C)c1NC(=O)Nc1ccc2c(c1)CC(=O)N([C@@H](C)CO)C[C@@H](C)[C@@H](CN(C)Cc1ccc(Cl)c(Cl)c1)O2` showed an inhibition of 58.1%. In the case of `C[C@@H]1CN([C@H](C)CO)C(=O)c2cccc(NC(=O)Nc3cccc4ccccc34)c2O[C@@H]1CN(C)C(=O)Nc1ccc(F)cc1`, the inhibition is reported as 97% (active). For `Cc1ccc(S(=O)(=O)Nc2ccc3c(c2)C(=O)N([C@@H](C)CO)C[C@@H](C)[C@@H](CN(C)Cc2ccc(C(=O)Nc4ccccc4N)cc2)O3)cc1`, the inhibition was 110% (active). Work on `COc1ccc(NC(=O)Nc2ccc3c(c2)C(=O)N([C@@H](C)CO)C[C@H](C)[C@@H](CN(C)C(=O)NC2CCCCC2)O3)cc1` yielded an inhibition of -2.68%. `C[C@H](CO)N1C[C@H](C)[C@H](CN(C)S(=O)(=O)c2cccs2)Oc2ccc(NS(=O)(=O)c3ccc(Cl)cc3)cc2CC1=O` gave an inhibition of 12.4%. `C[C@@H]1CN([C@H](C)CO)C(=O)c2cccc(NS(=O)(=O)c3cn(C)cn3)c2O[C@H]1CN(C)Cc1ccc(C(=O)O)cc1` showed an inhibition of -16.7%. Work on `CNC[C@H]1Oc2ccc(NS(=O)(=O)c3ccc(F)cc3)cc2CC(=O)N([C@H](C)CO)C[C@H]1C` yielded an inhibition of -15.6%. With `C[C@H](CO)N1C[C@H](C)[C@H](CN(C)CC2CC2)Oc2ccc(NS(=O)(=O)c3ccccc3)cc2CC1=O` the inhibition was 20.8%. `COc1ccc(NC(=O)Nc2cccc3c2O[C@H](CN(C)S(=O)(=O)c2cccs2)[C@H](C)CN([C@@H](C)CO)C3=O)cc1` showed an inhibition of 34.9%. With `C[C@@H]1CN([C@H](C)CO)C(=O)c2cc(NC(=O)C3CC3)ccc2O[C@@H]1CN(C)C` the inhibition was -2.07%. `Cc1cccc(N(CC(=O)Nc2cccc([N+](=O)[O-])c2)S(C)(=O)=O)c1C` gave an inhibition of -1.91%. Work on `Cc1ccc(S(=O)(=O)N(C)C[C@@H]2Oc3ccc(NC(=O)Nc4ccc5c(c4)OCO5)cc3C(=O)N([C@@H](C)CO)C[C@@H]2C)cc1` yielded an inhibition of 45.7%. `NC(=O)CSc1oc(-c2cccs2)nc1S(=O)(=O)c1ccccc1` gave an inhibition of 11.4%. Molecule `C[C@@H]1CN([C@H](C)CO)C(=O)Cc2cc(NC(=O)Nc3ccc(F)cc3)ccc2O[C@@H]1CN(C)C(=O)Nc1ccc2c(c1)OCO2` has an inhibition of 10.5%. For `C[C@H]1CN([C@@H](C)CO)C(=O)c2cc(NC(=O)Nc3ccccc3)ccc2O[C@@H]1CN(C)C(=O)Nc1ccccc1`, the inhibition was 6.27%. With `CC[C@]1(O)C[C@@H]2CN(CCc3c([nH]c4ccccc34)[C@@](C(=O)OC)(c3cc4c(cc3OC)N(C)[C@H]3[C@@](O)(C(=O)OC)[C@H](OC(C)=O)[C@]5(CC)C=CCN6CC[C@]43[C@@H]65)C2)C1` the inhibition was 112% (active). Work on `O=C(CSc1nnc(-c2ccccc2Cl)n1-c1ccccc1)Nc1ccc([N+](=O)[O-])cc1` yielded an inhibition of 18.6%. In the case of `C[C@H]1CN([C@@H](C)CO)C(=O)Cc2cc(N(C)C)ccc2O[C@@H]1CN(C)Cc1ccc(-c2ccccc2)cc1`, the inhibition is reported as 65.8%. In the case of `C[C@H](CO)N1C[C@H](C)[C@H](CN(C)C(=O)Nc2ccccc2)Oc2c(NC(=O)Nc3ccc(C(F)(F)F)cc3)cccc2C1=O`, the inhibition is reported as 96.2% (active). Work on `C[C@H](CO)N1C[C@H](C)[C@H](CN(C)S(C)(=O)=O)Oc2c(NC(=O)c3ccc(-c4nccs4)cc3)cccc2C1=O` yielded an inhibition of 1.84%. For `N#Cc1cccc(CSc2nnc(CCCO)n2-c2ccccc2)c1`, the inhibition was -3.86%. `C[C@H](CO)N1C[C@H](C)[C@H](CN(C)S(=O)(=O)c2ccc(Cl)cc2)Oc2ccc(NC(=O)C3CCCCC3)cc2C1=O` gave an inhibition of 7.26%. For `COc1ccc(S(=O)(=O)Nc2ccc3c(c2)CC(=O)N([C@@H](C)CO)C[C@@H](C)[C@@H](CN(C)Cc2ccc(C(=O)Nc4ccccc4N)cc2)O3)cc1`, the inhibition was 100% (active). Work on `COc1ccc(CN(C)C[C@H]2Oc3c(NS(=O)(=O)c4ccc(Cl)cc4)cccc3C(=O)N([C@H](C)CO)C[C@@H]2C)cc1` yielded an inhibition of -1.33%. In the case of `NC(=O)c1c(NC(=O)c2cnn3c(C(F)F)cc(-c4ccccc4)nc23)sc2c1CCCC2`, the inhibition is reported as 112% (active). Molecule `C[C@@H]1CN([C@@H](C)CO)C(=O)Cc2cc(NC(=O)CCCCCC(=O)Nc3ccccc3N)ccc2O[C@@H]1CN(C)C(=O)NC1CCCCC1` has an inhibition of 8.04%. With `Cc1ccc2nc(C)c3c(c2c1)N(c1ccccc1)CC3` the inhibition was 122% (active). With `C[C@@H]1CN([C@@H](C)CO)C(=O)Cc2cc(NC(=O)C3CCCCC3)ccc2O[C@@H]1CN(C)C(=O)Nc1ccc(C(F)(F)F)cc1` the inhibition was 37.5%. Molecule `Cc1noc(C)c1NC(=O)Nc1ccc2c(c1)C(=O)N([C@@H](C)CO)C[C@H](C)[C@@H](CN(C)C(=O)Nc1ccccc1)O2` has an inhibition of -19%. `Cc1cc(C)c(OCC(=O)Nc2cccnc2)c(Br)c1` showed an inhibition of 5.52%. In the case of `COc1ccc(NC(=O)c2ccc(OCC(=O)Nc3ccccc3F)cc2)cc1Cl`, the inhibition is reported as 19.2%. `Cc1noc(C)c1NC(=O)Nc1ccc2c(c1)C(=O)N([C@H](C)CO)C[C@@H](C)[C@@H](CN(C)Cc1ccccc1)O2` showed an inhibition of -0.997%. In the case of `O=C(CSc1nnc(-c2cccs2)n1-c1ccccc1Cl)Nc1cccc(C(=O)O)c1`, the inhibition is reported as -8.58%. With `Cc1ccc([N+](=O)[O-])cc1NC(=O)CSC1=NCCS1` the inhibition was 21.4%. Work on `C[C@H](CO)N1C[C@H](C)[C@H](CN(C)Cc2ccc(C(=O)Nc3ccccc3N)cc2)Oc2ccc(NS(C)(=O)=O)cc2C1=O` yielded an inhibition of 50.3%. For `COC(=O)c1c(NC(=O)c2cc(-c3ccccn3)nc3ccc(Br)cc23)sc(C(=O)N(C)C)c1C`, the inhibition was 85.7% (active). Molecule `COC(=O)c1cc(OC)c(OC)cc1NC(=O)COc1ccc(Cl)cc1` has an inhibition of 15.1%. Molecule `COc1ccc(N(Cc2cc3ccccc3[nH]c2=O)C(=O)c2cccc(OC)c2)cc1` has an inhibition of -11%. `C[C@H]1CN([C@@H](C)CO)C(=O)c2cc(NC(=O)C3CC3)ccc2O[C@@H]1CN(C)Cc1ccc(Oc2ccccc2)cc1` showed an inhibition of 16.2%. `Cc1ccccc1NC(=O)CSc1nnc(-c2ccc([N+](=O)[O-])cc2)n1C` gave an inhibition of -7.25%. For `S=C(NCC1CC1)Nc1ccc(Cl)cc1`, the inhibition was 34.8%. For `COc1ccc(OC)c(NC(=O)c2cnn(-c3ccccc3Cl)c2NC(=O)c2ccco2)c1`, the inhibition was 21.2%. For `COc1c(C)c2c(c(O)c1C/C=C(\C)CCC(=O)O)C(=O)OC2`, the inhibition was 139% (active). With `C[C@@H]1CN([C@@H](C)CO)C(=O)c2cccc(NC(=O)Nc3ccc(F)cc3)c2O[C@@H]1CN(C)C(=O)Nc1ccccc1` the inhibition was 35.8%. With `N#Cc1c(NC(=O)CCn2cnc3ccccc3c2=O)sc2c1CCCC2` the inhibition was 27.7%. `C/C=C(/C)C(=O)OC1Cc2c(ccc3ccc(=O)oc23)OC1(C)C` (centres undefined) gave an inhibition of 9.99%.
